A number with no mark means an inactive call. Results filed as inconclusive are left out. Some of the results follow. Entries that show only a call come without a potency. Active and inactive are the calls of the source. Unless noted, calls follow the shape of the dose curve; as a rule, active = well fitted curve in the direction sought with a large enough effect; inconclusive = small, poorly fitted or top-dose-only effect, or another doubt; inactive = no such curve, though single readings can be large; an effect the other way counts as inactive or inconclusive.

The values below come from PubChem BioAssay (NCATS).

Assay [1] is described as follows: qHTS assay for small molecule activators of the nuclear factor-kappa B (NF-kB) signaling pathway (AID 651749; active = well fitted activation curve with a large enough effect in the signal ratio; the % refers to the signal ratio). As to conditions: NF-kB-bla ME-180 cells, beta-lactamase FRET ratio, 16 h; active compounds read high. An outline of the steps: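 Activation measured after 16 hr compound treatment at 37C, 5% CO2, of 2,000 ME-180 cells/well stably expressing an NF-kB response element–driven beta-lactamase reporter, via FRET-disruption fluorescence.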

In assay [2] the target is Fructose-bisphosphate aldolase (Giardia intestinalis (strain ATCC 50803 / WB clone C6)) (UniProt A8B2U2). The experiment in a line: qHTS Assay for Inhibitors of Fructose-1,6-bisphosphate Aldolase from Giardia Lamblia: Primary screen confirmation (AID 2787).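 Also: aldolase product measured through coupled diaphorase step turning resazurin into fluorescent resorufin; nearly all actives have a fitted effect of over 45% in size.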 As to conditions: purified Giardia aldolase enzyme activity; series mostly up to 57.5 µM. The method in brief:
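FBPA (40 nM in enzyme reagent, with 30 uM ZnCl2) was preincubated 10 min at RT with compound up to 57.5 uM final. Substrate plus coupled detection system was then added, and fluorescence (525/598 nm) was read after 20 min at RT.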

Assay [3] deals with Fructose-bisphosphate aldolase A (Oryctolagus cuniculus) (UniProt P00883). Nature of the assay: qHTS Assay for Inhibitors of Fructose-1,6-bisphosphate Aldolase from Giardia Lamblia: Rabbit FBPA Selectivity (AID 2794). Also: nearly all actives have a fitted effect of over 60% in size. As to conditions: Rabbit muscle FBPA enzyme inhibition, selectivity counter-screen; series mostly up to 57.5 µM. An outline of the steps: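 Selectivity was assessed on rabbit Class I enzyme by qHTS. Product formation was detected by AmpLite Red fluorescence (525/598 nm) after a 20 min RT reaction started with substrate, following 10 min compound preincubation at up to 57.5 uM final.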
Sequence of Fructose-bisphosphate aldolase A (Oryctolagus cuniculus) (P00883 whole entry, looked up): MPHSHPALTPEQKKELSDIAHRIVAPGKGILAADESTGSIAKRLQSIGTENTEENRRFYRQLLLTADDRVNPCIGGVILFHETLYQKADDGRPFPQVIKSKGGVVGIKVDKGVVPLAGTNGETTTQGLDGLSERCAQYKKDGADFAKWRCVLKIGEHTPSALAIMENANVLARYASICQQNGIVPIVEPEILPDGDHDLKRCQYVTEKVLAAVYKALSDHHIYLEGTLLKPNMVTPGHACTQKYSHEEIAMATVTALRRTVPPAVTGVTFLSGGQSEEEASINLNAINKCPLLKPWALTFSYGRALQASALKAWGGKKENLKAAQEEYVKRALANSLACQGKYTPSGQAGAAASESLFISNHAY
In general terms: qHTS replaces the single test concentration by a dilution series.

The nature of assay [4]: qHTS Assay for Inhibitors of Fructose-1,6-bisphosphate Aldolase from Giardia Lamblia: Mammalian cellular toxicity (AID 2786).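 Also: compound exposure lasted 48 h before reading; nearly all actives have a fitted effect of over 60% in size.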 Also: potency is read from the fitted curve at half-maximal effect. The conditions noted are these: mammalian cell viability counter-screen; series mostly up to 57.5 µM. An outline of the steps:
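Mammalian cytotoxicity surrogate: Chinese hamster ovary cells exposed to compound for 48 h at 37 °C. Cellular ATP then measured with ATPlite reagent, 20 min incubation.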

The nature of assay [5]: qHTS Assay for Inhibitors of Fructose-1,6-bisphosphate Aldolase from Giardia Lamblia: Coupling assay counterscreen confirmation (AID 2795). Also: nearly all actives have a fitted effect of over 55% in size. The conditions noted are these: GAPDH coupling enzyme counterscreen, biochemical; series mostly up to 57.5 µM. The method in brief: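 Primary-screen hits were tested against the coupling system alone (GAPDH-based, glyceraldehyde-3-phosphate), without aldolase. Compounds at up to 57.5 uM final were preincubated 10 min at RT with coupling enzymes, then substrate/detection mix (AmpLite Red) was added for 20 min at RT; fluorescence read at 525/598 nm.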

For assay [6], the target named is Glucocorticoid receptor (Homo sapiens) (UniProt P04150). Nature of the assay: GR-GFP Redistribution (AID 450;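 active = compounds whose dose series gives a full or clear partial fitted curve of increased nuclear translocation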; also: potency is read from the fitted curve at half-maximal effect). As to conditions: U2OS GR-GFP nuclear translocation, laser cytometry, 2 h.
Sequence of Glucocorticoid receptor (Homo sapiens) (P04150 whole entry, looked up): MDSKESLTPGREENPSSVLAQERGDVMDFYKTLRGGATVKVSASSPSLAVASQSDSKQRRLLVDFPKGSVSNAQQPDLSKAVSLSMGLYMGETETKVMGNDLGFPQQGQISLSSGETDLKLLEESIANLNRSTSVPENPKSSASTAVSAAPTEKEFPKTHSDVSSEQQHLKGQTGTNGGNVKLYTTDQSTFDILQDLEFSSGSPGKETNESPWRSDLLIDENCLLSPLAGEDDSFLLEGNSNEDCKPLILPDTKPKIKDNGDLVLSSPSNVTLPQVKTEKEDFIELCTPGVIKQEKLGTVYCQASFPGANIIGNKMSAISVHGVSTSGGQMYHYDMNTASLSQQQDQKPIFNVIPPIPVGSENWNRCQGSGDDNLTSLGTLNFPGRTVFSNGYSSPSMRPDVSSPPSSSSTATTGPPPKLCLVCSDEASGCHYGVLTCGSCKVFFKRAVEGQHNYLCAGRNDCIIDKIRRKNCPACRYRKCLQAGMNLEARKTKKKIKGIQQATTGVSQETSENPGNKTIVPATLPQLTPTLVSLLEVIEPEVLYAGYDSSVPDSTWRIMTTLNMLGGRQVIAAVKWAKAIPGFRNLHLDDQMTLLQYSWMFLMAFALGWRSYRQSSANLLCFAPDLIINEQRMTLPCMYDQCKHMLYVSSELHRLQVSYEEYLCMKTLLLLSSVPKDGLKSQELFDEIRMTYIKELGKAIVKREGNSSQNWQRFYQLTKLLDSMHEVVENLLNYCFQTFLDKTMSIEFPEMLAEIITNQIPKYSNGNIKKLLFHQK
Assay [7] in a line: qHTS Assay for Inhibitors of Fructose-1,6-bisphosphate Aldolase from Giardia Lamblia: Giardia lamblia growth inhibition (AID 2785). Also: nearly all actives have a fitted effect of over 70% in size. Also: potency is read from the fitted curve at half-maximal effect. As to conditions: Giardia lamblia trophozoite growth inhibition; series mostly up to 57.5 µM. An outline of the steps: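 Whole-parasite growth test: Giardia WB trophozoites in TYI-S-33 (pH 7.0), 100 per well, incubated 48 h at 37C with compound. ATP content was read by ATPlite luminescence.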

Assay [8] concerns the target Ubiquitin carboxyl-terminal hydrolase 1 (Homo sapiens) (UniProt O94782). The experiment in a line: Inhibitors of USP1/UAF1: Pilot qHTS (AID 504865).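 Also: rhodamine fluorescence freed from ubiquitin-rhodamine substrate followed over time; top concentration of the series differs between compounds; nearly all actives have a fitted effect of over 35% in size.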 As to conditions: purified USP1/UAF1, Ub-rhodamine cleavage fluorescence; series mostly up to 114 µM. The method in brief: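 USP1/UAF1 complex (1nM) preincubated with compound 15 min at room temperature, then Ub-Rho substrate (150nM final) added. Fluorescence read kinetically at 480/540 nm, 6 reads every 60 seconds. Buffer: 50mM HEPES pH 7.8, 0.5mM EDTA, 0.1 mg/ml BSA, 1mM TCEP, 0.01% Tween-20.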

Sequence of Fructose-bisphosphate aldolase (Giardia intestinalis (strain ATCC 50803 / WB clone C6)) (A8B2U2 whole entry, looked up): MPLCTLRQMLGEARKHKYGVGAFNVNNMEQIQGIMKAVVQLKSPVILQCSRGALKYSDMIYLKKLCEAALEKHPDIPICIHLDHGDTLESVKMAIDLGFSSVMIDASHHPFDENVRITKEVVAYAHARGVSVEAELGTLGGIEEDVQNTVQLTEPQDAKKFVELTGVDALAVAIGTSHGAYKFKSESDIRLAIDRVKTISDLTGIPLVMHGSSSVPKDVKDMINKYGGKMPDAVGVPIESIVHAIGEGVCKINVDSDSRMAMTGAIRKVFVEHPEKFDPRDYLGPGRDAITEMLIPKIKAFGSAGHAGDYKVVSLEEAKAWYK
Sequence of Ubiquitin carboxyl-terminal hydrolase 1 (Homo sapiens) (O94782 whole entry, looked up): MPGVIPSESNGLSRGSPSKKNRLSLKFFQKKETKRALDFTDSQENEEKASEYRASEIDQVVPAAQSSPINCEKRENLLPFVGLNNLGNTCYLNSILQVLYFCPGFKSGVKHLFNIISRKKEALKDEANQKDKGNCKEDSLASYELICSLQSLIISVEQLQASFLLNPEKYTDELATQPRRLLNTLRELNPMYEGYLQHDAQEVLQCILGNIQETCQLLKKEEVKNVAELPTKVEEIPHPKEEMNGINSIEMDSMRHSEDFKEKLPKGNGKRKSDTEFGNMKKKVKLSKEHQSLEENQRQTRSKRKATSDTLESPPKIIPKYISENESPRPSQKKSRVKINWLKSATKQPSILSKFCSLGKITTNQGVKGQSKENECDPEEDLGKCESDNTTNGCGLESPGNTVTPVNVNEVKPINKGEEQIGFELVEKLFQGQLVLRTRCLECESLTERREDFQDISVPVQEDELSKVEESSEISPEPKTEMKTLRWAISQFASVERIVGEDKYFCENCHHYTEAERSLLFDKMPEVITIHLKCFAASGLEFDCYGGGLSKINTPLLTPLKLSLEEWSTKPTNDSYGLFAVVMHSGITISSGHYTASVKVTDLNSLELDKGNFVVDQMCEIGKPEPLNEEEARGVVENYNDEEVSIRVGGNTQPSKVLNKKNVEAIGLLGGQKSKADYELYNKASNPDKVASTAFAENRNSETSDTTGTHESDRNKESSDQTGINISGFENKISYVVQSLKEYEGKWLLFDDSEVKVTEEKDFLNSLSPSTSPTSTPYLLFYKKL

Turning to `CC(=O)Nc1cccc(C)c1`, in assay [1], the activation was -1.12%.
With `O=c1nc(N/N=C/c2ccco2)cn[nH]1`, the result in assay [2] and in assay [3] was inactive.
For the compound `Cc1nc2ccc(NC(=S)N3CCC(C)CC3)cc2nc1C`, the Potency entry in assay [4] is “inactive”.
Consider `Cc1ccc(C(=O)Nc2nnc(C3=COCCO3)o2)cc1C`, for which the outcome in assay [3] was inactive.
For the compound `Oc1ccc2ccccc2c1N=Nc1nccs1`, in assay [4], the Potency was 10 µM (active). Further, the result in assay [5] was inactive.
Take `O=[N+]([O-])c1cc([N+](=O)[O-])c2cccnc2c1O`: the call in assay [2] was inactive.
Regarding `Cc1ccc(S(=O)(=O)NNC(=S)NC(C)(C)C)cc1`, the Potency entry in assay [4] is “inactive”. The result in assay [2], in assay [3] and in assay [5] was inactive.
Regarding `O=c1[nH]c(=S)[nH]c2[nH]c(=S)[nH]c12`, in assay [4], the Potency result was “inactive”.
In the case of `C=CCc1cc(C)ccc1OCCCn1ccnc1`, the compound was called inactive in assay [2].
Regarding `CCN1CCc2c(C#N)c(NCc3ccccc3)nc(NCCO)c2C1`, the Potency in assay [6] is greater than 20.6 µM. Also, the call in assay [3] was inactive.
With `Cn1nnc(NC(=S)NC(=O)c2ccccc2)n1`, the Potency result in assay [4] was “inactive”.
For `COc1ccccc1CN1CCN(Cc2cc(OC)c(OC)cc2OC)CC1`, the call in assay [3] and in assay [5] was inactive.
Regarding `O=[N+]([O-])c1ccc2nc(-c3ccccn3)[nH]c2c1`, the result in assay [3] was inactive.
With `COc1cc(CN2CCN(Cc3ccc(C)cc3)CC2)c([N+](=O)[O-])cc1OC`, the compound was classed as inactive in assay [3] and in assay [5].
`CCN(CC(=O)NC(=O)NCc1ccccc1)Cc1nc2ccccc2c(=O)[nH]1`: the compound was called inactive in assay [2] and in assay [3].
For `Clc1cccc(CN2COc3c(cc(Cl)c4cccnc34)C2)c1`, the compound was called inactive in assay [2], in assay [3] and in assay [5].
`COc1ccc(N=Nc2c(-c3ccc(OC)cc3)[nH]oc2=O)cc1`: the outcome in assay [3] and in assay [5] was inactive.
With `CN1CCCc2cc(C#N)c(=O)[nH]c21`, the call in assay [2] and in assay [3] was inactive.
Consider `O=C(CSc1cccc[n+]1[O-])c1ccc(-c2ccccc2)cc1`, for which the Potency result in assay [4] was “inactive”.
On to `CN(C)CCOc1ccc(Cl)cc1C(C)(C)C`, for which the Potency entry in assay [4] is “inactive”.
For `Cc1nnc(N/N=C/c2ccccn2)[nH]c1=O`, in assay [2], the compound was called inactive.
Take `CSc1n[nH]c(=S)n1N`: the Potency entry in assay [7] and in assay [4] was “inactive” throughout.
As for `COc1ccc(OC)c(Nc2nc(-c3ccc(O)c(O)c3)cs2)c1`, the compound was classed as inactive in assay [3].
Consider `Cc1csc(NC(=O)CN2CCCCCC2)n1`, for which the compound was called inactive in assay [3] and in assay [5].
Consider `CC(C)(c1ccccc1)c1ccc(OCCN2CCCC2)cc1`, for which, in assay [7], the Potency result is “inactive”. The compound was called inactive in assay [5].
On to `COC(=O)CC1=NN(c2nc(C)cc(C)n2)C(=O)C1`, for which, in assay [4], the Potency result was “inactive”.
Turning to `Cc1nnc(SCC2=C(C(=O)O)N3C(=O)C(NC(=O)Cn4nc(C)c(Cl)c4C)C3SC2)s1` (stereo not drawn), the Potency entry in assay [4] was “inactive”. The outcome in assay [2] was inactive.
Take `CCS(=O)(=O)c1cc([N+](=O)[O-])c(Sc2ccccc2N)s1`: in assay [4], the Potency entry is “inactive”. For the same compound, the outcome in assay [2] and in assay [3] was inactive.
Consider `C=CCNC(=S)/N=c1/ccccn1Cc1ccccc1`, for which, in assay [4], the Potency entry is “inactive”. The call in assay [2] was inactive.
As for `Cc1cccc(-c2nnc(SCC(=O)O)n2Cc2ccccc2)c1`, the Potency result in assay [4] was “inactive”. Moreover, the result in assay [2], in assay [3] and in assay [5] was inactive.
Consider `CC1CCCN(S(=O)(=O)c2ccc(C(=O)Nc3nnc(-c4ccncc4)o3)cc2)C1` (stereo not drawn), for which, in assay [4], the Potency entry is “inactive”. Further, the compound was called inactive in assay [2].
For the compound `Cn1c(=O)[nH]c(=O)c2c1[nH]c(=S)n2Cc1ccccc1`, the activity change, negative = inhibition in assay [7] was 4.88% [at 10.4 µM]. For the same compound, the Potency entry in assay [4] is “inactive”.
`Cc1cc(C)c2c(=O)[nH]c(SCC(=O)Nc3ccc(Br)cc3)nc2n1`: in assay [3], the result was inactive.
`Cc1cc(C)nc(N/N=C/c2ccc([N+](=O)[O-])o2)n1`: in assay [7], the Potency is 3.16 µM (active). Also, in assay [2], the call was inactive.
Regarding `COc1ccc(CN2CCN(Cc3ccc(OC)c(OC)c3OC)CC2)cc1`, the compound was classed as inactive in assay [2] and in assay [5].
For `CN1C(=O)/C(=C\c2ccc(-c3ccccc3)o2)SC1=S`, the Potency result in assay [4] is “inactive”. Moreover, the outcome in assay [3] and in assay [5] was inactive.
On to `CNC(=S)N/N=C/c1ccc(N2CCOCC2)s1`, for which, in assay [7], the activity change, negative = inhibition was -8.92% [at 10.4 µM]. Further, the Potency entry in assay [4] was “inactive”.
As for `OCCN1CCN(C(=S)c2ccc(-c3ccccc3)cc2)CC1`, the Potency entry in assay [4] was “inactive”.
Turning to `CC[C@@H](CO)Nc1nc(NCc2ccccc2)c2ncn(C(C)C)c2n1`, the Potency in assay [6] was greater than 46 µM. Besides, the Potency entry in assay [8] was “inactive”.
Turning to `COc1ccc(Cl)cc1C(=O)NNC(=O)c1nc2nc(C)cc(C)n2n1`, in assay [4], the Potency result was “inactive”.
Regarding `COCCN(C(=S)Nc1ccccc1OC)C1CCN(C(C)C)CC1`, the compound was classed as inactive in assay [2].
Turning to `C=C(C)CNC(=S)N/N=C/c1ccccc1OCC(=O)O`, the outcome in assay [5] was inactive.
